Experimental data published in PubChem BioAssay (EPA / NIEHS).
Activity calls are given as the source filed them. Rule for the calls: active = hit-call score of the fitted dose curve at least 0.9, where 1 is the maximum; inactive = score below 0.9.

How the values were obtained:
[1] = read-out: Transforming growth factor beta 1 (TGFb1), TGFB1 (gene 7040); assay: BSK_BE3C_TGFb1: BioMAP Diversity Plus: BE3C Assay for Transforming growth factor beta 1 (TGFb1) Biomarker Activity (AID 2283036); details: primary human bronchial epithelial cells; actives raise or lower the signal
Summary of the method: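 Read-out: ELISA for TGF-b1 in primary human bronchial epithelial cultures, 24 h post-dose. Bidirectional curve fitting vs DMSO control; gain or loss of signal both scored.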

[2] = read-out: Plasminogen activator inhibitor-1 (PAI1), SERPINE1 (gene 5054); assay: BSK_BE3C_PAI1: BioMAP Diversity Plus: BE3C Assay for Plasminogen activator inhibitor-1 (PAI1) Biomarker Activity (AID 2283037); details: primary human bronchial epithelial cells; actives raise or lower the signal
Summary of the method: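 ELISA read-out of PAI-1 from human bronchial epithelial primary cells, 24 h post-dosing; bidirectional curve fit vs DMSO baseline, gain or loss of signal scored.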

[3] = read-out: urokinase plasminogen activator (uPA), PLAU (gene 5328); assay: BSK_BE3C_uPA: BioMAP Diversity Plus: BE3C Assay for urokinase plasminogen activator (uPA) Biomarker Activity (AID 2283038); details: primary human bronchial epithelial cells; actives raise or lower the signal;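 note: uPA protein level quantified by ELISA in cell cultures; uPA read one day after compound addition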
Summary of the method: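 Primary human bronchial epithelial cells, uPA measured by ELISA 24 h after dosing. Bidirectional change relative to DMSO; cytotoxicity checked in parallel cultures by sulforhodamine B total-protein staining.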

[4] = read-out: Urokinase-type plasminogen activator receptor (uPAR), PLAUR (gene 5329); assay: BSK_BE3C_uPAR: BioMAP Diversity Plus: BE3C Assay for Urokinase-type plasminogen activator receptor (uPAR) Biomarker Activity (AID 2283039); details: primary human bronchial epithelial cells; actives raise or lower the signal
Summary of the method: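 ELISA readout of uPAR on human lung primary bronchial epithelial cells, 24 h post-dosing. Bidirectional curve fit relative to DMSO vehicle baseline; gain or loss of signal both scored.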

[5] = read-out: Interleukin-6 (IL6), IL6 (gene 3569); assay: BSK_CASM3C_IL6: BioMAP Diversity Plus: CASM3C Assay for Interleukin-6 (IL6) Biomarker Activity for (AID 2283040); details: primary human coronary artery smooth muscle cells; actives raise or lower the signal
[6] = read-out: Tissue plasminogen activator (tPA), PLAT (gene 5327); assay: BSK_BE3C_tPA: BioMAP Diversity Plus: BE3C Assay for Tissue plasminogen activator (tPA) Biomarker Activity (AID 2283041); details: primary human bronchial epithelial cells; actives raise or lower the signal
Summary of the method: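 ELISA read-out of tPA on human primary bronchial epithelial cells, 24 h post-dosing; bidirectional fit vs DMSO negative control/baseline.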

[7] = read-out: Interleukin-8 (IL8), CXCL8 (gene 3576); assay: BSK_CASM3C_IL8: BioMAP Diversity Plus: CASM3C Assay for Interleukin-8 (IL8) Biomarker Activity (AID 2283042); details: primary human coronary artery smooth muscle cells; actives raise or lower the signal;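 note: IL-8 protein level quantified by ELISA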
[8] = read-out: Human Leukocyte Antigen - DR isotype (HLADR), HLA-DRA (gene 3122); assay: BSK_CASM3C_HLADR: BioMAP Diversity Plus: CASM3C Assay for Human Leukocyte Antigen - DR isotype (HLADR) Biomarker Activity (AID 2283043); details: primary human coronary artery smooth muscle cells; actives raise or lower the signal;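 note: cell-surface HLA-DR protein level quantified by ELISA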
[9] = read-out: Macrophage colony-stimulating factor (MCSF), CSF1 (gene 1435); assay: BSK_CASM3C_MCSF: BioMAP Diversity Plus: CASM3C Assay for Macrophage colony-stimulating factor (MCSF) Biomarker Activity (AID 2283044); details: primary human coronary artery smooth muscle cells; actives raise or lower the signal;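 note: M-CSF protein amount quantified by ELISA after 24 h exposure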
[10] = read-out: Low-density lipoprotein receptor (LDLR), LDLR (gene 3949); assay: BSK_CASM3C_LDLR: BioMAP Diversity Plus: CASM3C Assay for Low-density lipoprotein receptor (LDLR) Biomarker Activity (AID 2283045); details: primary human coronary artery smooth muscle cells; actives raise or lower the signal;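 note: LDLR protein level on the cell surface quantified by ELISA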
[11] = read-out: Monocyte Chemoattractant Protein-1 (MCP1), CCL2 (gene 6347); assay: BSK_CASM3C_MCP1: BioMAP Diversity Plus: CASM3C Assay for Monocyte Chemoattractant Protein-1 (MCP1) Biomarker Activity (AID 2283046); details: primary human coronary artery smooth muscle cells; actives raise or lower the signal;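 note: MCP-1 level quantified by ELISA 24 h after dosing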
[12] = BSK_CASM3C_Proliferation: Cell Proliferation Assessment in the BioMAP Diversity Plus: CASM3C Assay (AID 2283047); details: primary human coronary artery smooth muscle cells;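 note: sulforhodamine B total protein stain as relative cell number at 560 nm; sub-confluent cells exposed 48 h before staining; fitted both ways against DMSO so gain or loss of cell number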
[13] = read-out: Monokine induced gamma interferon (MIG), CXCL9 (gene 4283); assay: BSK_CASM3C_MIG: BioMAP Diversity Plus: CASM3C Assay for Monokine induced gamma interferon (MIG) Biomarker Activity (AID 2283048); details: primary human coronary artery smooth muscle cells; actives raise or lower the signal;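 note: MIG protein level measured by ELISA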
[14] = read-out: serum amyloid A (SAA), SAA1 (gene 6288); assay: BSK_CASM3C_SAA: BioMAP Diversity Plus: CASM3C Assay for serum amyloid A (SAA) Biomarker Activity (AID 2283049); details: primary human coronary artery smooth muscle cells; actives raise or lower the signal;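 note: SAA protein level quantified by ELISA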
[15] = BSK_CASM3C_SRB: Viability Assessment in the BioMAP Diversity Plus: CASM3C Assay (AID 2283050); details: primary human coronary artery smooth muscle cells;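 note: total protein by SRB staining as cytotoxicity measure in parallel cultures; cells exposed to compound for 24 h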
[16] = read-out: Thrombomodulin, THBD (gene 7056); assay: BSK_CASM3C_Thrombomodulin: BioMAP Diversity Plus: CASM3C Assay for Thrombomodulin Biomarker Activity (AID 2283051); details: primary human coronary artery smooth muscle cells; actives raise or lower the signal;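 note: thrombomodulin protein level measured by ELISA 24 h after dosing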
[17] = read-out: Tissue Factor, F3 (gene 2152); assay: BSK_CASM3C_TissueFactor: BioMAP Diversity Plus: CASM3C Assay for Tissue Factor Biomarker Activity (AID 2283052); details: primary human coronary artery smooth muscle cells; actives raise or lower the signal;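 note: cell surface tissue factor protein level read by ELISA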
[18] = read-out: Interferon-gamma inducible Protein 10 (IP10), CXCL10 (gene 3627); assay: BSK_hDFCGF_IP10: BioMAP Diversity Plus: hDFCGF Assay for Interferon-gamma inducible Protein 10 (IP10) Biomarker Activity (AID 2283053); details: primary human foreskin fibroblasts; actives raise or lower the signal
Summary of the method: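 ELISA read-out of IP-10 (CXCL10) from primary human skin fibroblasts, 24 h after compound addition. Gain or loss of signal versus DMSO baseline, bidirectional curve fitting.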

[19] = read-out: Urokinase-type plasminogen activator receptor (uPAR), PLAUR (gene 5329); assay: BSK_CASM3C_uPAR: BioMAP Diversity Plus: CASM3C Assay for Urokinase-type plasminogen activator receptor (uPAR) Biomarker Activity (AID 2283054); details: primary human coronary artery smooth muscle cells; actives raise or lower the signal;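 note: cell-surface uPAR protein level quantified by ELISA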
[20] = read-out: Monokine induced gamma interferon (MIG), CXCL9 (gene 4283); assay: BSK_BE3C_MIG: BioMAP Diversity Plus: BE3C Assay for Monokine induced gamma interferon (MIG) Biomarker Activity (AID 2283035); details: primary human bronchial epithelial cells; actives raise or lower the signal;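 note: MIG protein measured by ELISA in BE3C cultures after 24 h of dosing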
Summary of the method: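 hu bronchial epithelial 1° cells, 24 h cpd; MIG by ELISA; bidirectional fit, DMSO = baseline.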

Measured: AC50

COc1ccc(/C=C/S(=O)(=O)NC(=O)c2ccc(C)cc2Cl)cc1
active: [12] 18.9 µM
not listed: [20]
inactive: all other assays above

O=C(O)CCN(C1(C(=O)NO)CCCC1)S(=O)(=O)c1ccc(Oc2ccc(F)cc2)cc1
not listed: [6]
inactive: all other assays above

COC(=O)c1c(Cl)c(Cl)c(C(=O)OC)c(Cl)c1Cl
not listed: [20]
inactive: all other assays above

CCCC(=O)OCC
not listed: [6] | [18]
inactive: all other assays above

CC(O)CN(CCN(CC(C)O)CC(C)O)CC(C)O (configuration not stated)
not listed: [6] | [20]
inactive: all other assays above

C=CC(=C)CCC=C(C)C
not listed: [6] | [18] | [20]
inactive: all other assays above

O=C1CCCCCN1
not listed: [18] | [20]
inactive: all other assays above

NC(=O)NO
not listed: [6] | [18] | [20]
inactive: all other assays above

O=c1[nH]c2ccc(S(=O)CCN3CCC(Cc4ccc(F)cc4)CC3)cc2o1 (configuration not stated)
not listed: [6] | [18] | [20]
inactive: all other assays above

CC(C)c1cccc(C(C)C)c1N1C(=O)c2ccc(O)cc2C1=O
inactive: [3] | [5] | [7] | [11] | [13] | [16] | [17]
active: [2] 9.07 µM | [6] 27.2 µM | [8] 14.1 µM | [9] 32 µM | [10] 36.3 µM | [12] 20 µM | [14] 26.1 µM | [15] 20 µM | [19] 20 µM

O=C(O)c1cccc(Oc2ccccc2)c1
not listed: [6] | [20]
inactive: all other assays above

CCC(C)(C)C(=O)O[C@H]1C[C@@H](C)C=C2C=C[C@H](C)[C@H](CC[C@@H]3C[C@@H](O)CC(=O)O3)[C@H]21
inactive: [5] | [13] | [14]
active: [1] 27.1 µM | [2] 31.9 µM | [4] 32.5 µM | [6] 5.4 µM | [7] 34.2 µM | [8] 20 µM | [9] 20 µM | [10] 20 µM | [11] 32.3 µM | [12] 2.18 µM | [15] 18.3 µM | [16] 0.336 µM | [17] 3.97 µM | [19] 29.2 µM

COC(=O)CC(=O)OC
not listed: [6] | [20]
inactive: all other assays above

CN(C)c1ccc(Cc2ccc(N(C)C)cc2)cc1
active: [16] 20 µM | [19] 2.98 µM
not listed: [9] | [20]
inactive: all other assays above

O=C(O)c1cc(N=Nc2ccc(S(=O)(=O)Nc3ccccn3)cc2)ccc1O
active: [12] 14.5 µM
not listed: [18] | [20]
inactive: all other assays above

CC1=CC(=O)CC(C)(C)C1
not listed: [6] | [18] | [20]
inactive: all other assays above

CC(=O)OCCC(C)C
not listed: [18] | [20]
inactive: all other assays above
